This is an account of results in PubChem BioAssay AID2568 (National Center for Advancing Translational Sciences (NCATS), 2010).

Each structure is given as a SMILES string. Inconclusive results are not listed. Calls of active or inactive are those of the source. Calls come from the whole dose curve.

The target in the assay is Neuropeptide S receptor (Homo sapiens) (UniProt Q6W5P4). The experiment in a line: Confirmation Concentration-Response Assay for Antagonists of the Neuropeptide S Receptor: cAMP Signal Transduction, SAR for Probe. The note with it: CHO-NPSR cells, cAMP TR-FRET, antagonist mode; series mostly up to 47.8 µM; activity change, negative = inhibition: at the top concentration. The text has this: NIH Chemical Genomics Center [NCGC] NIH Molecular Libraries Probe Production centers Network [MLPCN] MLPCN Grant: X01-DA026210-01 Assay Submitter (PI): Heilig, Markus Alexander NCGC Assay Overview: Neuropeptide S receptor (NPSR), previously known as GPR154, is a recently de-orphanized G protein coupled receptor. Its endogenous ligand is the 20 amino acids peptide Neuropeptide S (NPS). […] NPS and its receptor are found in various tissues. Specifically they are highly expressed in brain areas that have been implicated in modulation of arousal, stress and anxiety. Central administration of NPS in mice produces an unusual profile of activity by inducing wakefulness and arousal, while at the same time suppressing anxiety. Therefore, NPSR may represent a novel drug target for the treatment of sleep and anxiety disorders. To identify NPSR antagonists, we developed a cell-based cAMP assay. NPS can stimulate the production of cAMP in Chinese hamster ovary cells stably expressing NPS receptor. This change in intracellular cAMP level can be detected by a homogeneous LANCE cAMP assay based on the TR-FRET (time resolved fluorescence resonance energy transfer) between a europium-labeled cAMP tracer complex and a cAMP-specific antibody labeled with Alexa Fluor 647. The europium-labeled cAMP tracer complex is formed by the tight interaction between Biotin-cAMP (b-cAMP) and streptavidin labeled with Europium-W8044 chelate (Eu-SA). Light pulse at 320 nm excites the europium of the cAMP tracer and the energy emitted is transferred to the Alexa molecule bound to the cAMP antibody, generating a TR-FRET signal at 665 nm. Residual energy from the europium will produce a light at 620 nm. The native unlabeled cAMP from cell lysates competes with the europium-cAMP tracer for antibody binding and reversely reduces the emission signal of Alexa by interrupting FRET between the two labeled molecules. Both emission signals from the FRET donor (620 nm) and the acceptor (665 nm) can be detected by a plate reader in the TRF mode. Expression of result in fluorescence ratio (665 nm/620 nm) helps to normalize differences due to cell density and reagent dispensing. This assay was successfully optimized to a 1536-well plate format. Select compounds from the primary screen (AID 1461) were chosen for confirmation based on potency, efficacy, SAR, and activity across other assays in PubChem and at NCGC. Other compounds are analogs of active compounds from the primary screen.
Neuropeptide S receptor (Homo sapiens), sequence (Q6W5P4 whole entry, looked up): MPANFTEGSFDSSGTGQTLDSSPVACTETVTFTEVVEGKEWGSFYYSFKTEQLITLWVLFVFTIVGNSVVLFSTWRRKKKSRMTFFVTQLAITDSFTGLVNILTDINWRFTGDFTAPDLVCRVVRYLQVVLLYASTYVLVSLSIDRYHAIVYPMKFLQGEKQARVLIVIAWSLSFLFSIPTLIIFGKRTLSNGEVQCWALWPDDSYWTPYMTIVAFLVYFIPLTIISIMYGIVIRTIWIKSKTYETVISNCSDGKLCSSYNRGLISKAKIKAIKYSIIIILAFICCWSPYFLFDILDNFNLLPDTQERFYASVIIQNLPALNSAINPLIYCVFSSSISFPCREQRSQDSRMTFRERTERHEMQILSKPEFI
NCGC Assay Protocol Summary: A Chinese hamster ovary (CHO) cell line stably expressing the NPS receptor (CHO-NPSR) was obtained from Dr. Heilig lab at NIAAA and maintained in F-12 Kaighn's media (Invitrogen, Carlsbad, CA, 21127) supplemented with 10 % FBS, 100 units/ml penicillin, 100 ug/ml streptomycin and 250 ug/ml geneticin at 37C, 5% CO2 in a humidified atmosphere. Before the assay, aliquots of cells were frozen and stored at -135C. The assay was performed in 1536-well format. Data are reported for both the ratio of the two emission wavelengths, and also for the component 'donor' channel, Em2=620. […] IC50 values were determined from concentration-response data modeled with the standard Hill equation. NPS 1536-well assay protocol: (1) Fresh or frozen CHO-NPSR cells were suspended in F-12 Kaighn's media supplemented with 10 % FBS, 100 units/ml penicillin and 100 ug/ml streptomycin. Cells were plated at 4 ul/well (1200 cells) to white, tissue culture treated 1536-well plates, and then cultured at 37C, 5 % CO2 for 16 to 30 hours. (2) Add 23 nl/well of compound in DMSO solution. The final titration for each compound was between 0.6 nM and 46 uM. (3) Add 1 ul of stimulation reagent (1X HBSS buffer, 5 mM HEPES, 0.1% BSA, 500 uM RO-201724 (Sigma-Aldrich, B8279), 1.5% Alexa 647-labeled anti-cAMP antibody (from Perkin Elmer), 100 nM NPS) (4) Incubation at 37C, 5 % CO2 for 60 min. (5) Add 1 ul/well detection reagent. […]
Consider `COc1cccc(C2c3c(ncn(-c4ccccc4C)c3=N)Oc3ccc4ccccc4c32)c1` (stereo not given), for which the Potency is 9.72 µM (active). With `COc1ccc(C2c3c(nc(Cc4ccccc4)[nH]c3=O)Oc3ccc4ccccc4c32)cc1OC` (stereo not given), the “activity change, negative = inhibition” value is -20.3% (inactive). For the compound `COc1cccc(C2c3c(ncn(-c4ccccc4SC)c3=N)Oc3ccc4ccccc4c32)c1` (stereo not given), the Potency was 7.72 µM (active). Regarding `Cc1c(P(=S)(c2ccccc2)c2ccccc2)c2ccccc2n1C(=O)NCc1ccc(F)cc1`, the Potency is 31.5 µM (active). Regarding `COc1cccc(C2c3c(ncn(-c4ccc(C)cc4)c3=N)Oc3ccc4ccccc4c32)c1` (stereo not given), the Potency was 12.2 µM (active). The same measure, in the same setting: then `COc1cccc(C2c3c(ncn(-c4ccc(C(C)(C)C)cc4)c3=N)Oc3ccc4ccccc4c32)c1` (stereo not given), with 15.4 µM (active); and `COc1cccc(C2c3c(ncn(-c4cccc(Cl)c4)c3=N)Oc3ccc4ccccc4c32)c1` (stereo not given), with 15.4 µM (active); and `COc1ccc(C2c3c(ncn(CCc4ccccc4)c3=N)Oc3ccc4ccccc4c32)cc1OC` (stereo not given), with 24.4 µM (active). Consider `c1ccc(P(c2ccccc2)c2cnc3ccccn23)cc1`, for which the “activity change, negative = inhibition” value is -26.4% (inactive). In the case of `COc1ccc(C2c3c(nc(CCCc4ccccc4)[nH]c3=O)Oc3ccc4ccccc4c32)cc1OC` (stereo not given), the “activity change, negative = inhibition” value was -18.2% (inactive). As for `COc1cccc(C2c3c(ncn(-c4ccncc4)c3=N)Oc3ccc4ccccc4c32)c1` (stereo not given), the Potency was 19.4 µM (active). As to `C[n+]1cc(C(O)(c2ccccc2)c2ccccc2)n2ccccc21`, the “activity change, negative = inhibition” value was -11.9% (inactive). Same read-out and setting: then `Cc1c(P(=O)(c2ccccc2)c2ccccc2)c2ccccc2n1C`, with -18.1% (inactive). On to `COc1cccc(C2c3c(ncn(-c4ccc(F)cc4)c3=N)Oc3ccc4ccccc4c32)c1` (stereo not given), for which the Potency is 15.4 µM (active). As to `COc1cccc(C2c3c(ncn(-c4ccc(NC(C)=O)cc4)c3=N)Oc3ccc4ccccc4c32)c1` (stereo not given), the Potency is 19.4 µM (active). Same read-out and setting: the result for `COc1cccc(C2c3c(ncn(-c4ccccc4Cl)c3=N)Oc3ccc4ccccc4c32)c1` (stereo not given) reads 12.2 µM (active); that for `COc1cccc(C2c3c(ncn(-c4ccccc4OC)c3=N)Oc3ccc4ccccc4c32)c1` (stereo not given), 6.14 µM (active); that for `COc1ccc(C2c3c(N)nc(CCc4ccccc4)nc3Oc3ccc4ccccc4c32)cc1OC` (stereo not given), 48.7 µM (active). Still for that read-out and setting: the result for `CCC(C)(CCN1CCOCC1)N(Cc1cc2ccccc2n(C)c1=O)C(=O)C1CCCCC1` (stereo not given) reads 0.308 µM (active); that for `COc1cccc(C2c3c(ncn(-c4cccnc4)c3=N)Oc3ccc4ccccc4c32)c1` (stereo not given), 12.2 µM (active). Take `COc1ccc2c(c1)Oc1ncn(CCN3CCOCC3)c(=N)c1C2c1ccc(OC)c(OC)c1` (stereo not given): the Potency is 19.4 µM (active). For `Cc1c(P(=S)(c2ccccc2)c2ccccc2)[n+]2ccccc2n1CC(=O)c1ccccc1`, the Potency is 4.45 µM (active).

In the case of `COc1ccc(C2c3c(nc(CCc4ccccc4)[nH]c3=O)Oc3ccc4ccccc4c32)cc1OC` (stereo not given), the “activity change, negative = inhibition” value was -11.2% (inactive). Take `O=C(NCc1ccc(F)cc1)n1c(-c2ccccc2)c(P(=S)(c2ccccc2)c2ccccc2)c2ccccc21`: the “activity change, negative = inhibition” value was -26.1% (inactive).

As for `COc1cccc(C2c3c(ncn(-c4ccc5c(c4)OCO5)c3=N)Oc3ccc4ccccc4c32)c1` (stereo not given), the Potency was 6.14 µM (active). Turning to `COc1ccc(C2c3c(n(Cc4ccccc4)cnc3=N)Oc3ccc4ccccc4c32)cc1OC` (stereo not given), the Potency is 48.7 µM (active).

For the compound `COc1cccc(C2c3c(ncn(-c4ccc(-c5ccccc5)cc4)c3=N)Oc3ccc4ccccc4c32)c1` (stereo not given), the “activity change, negative = inhibition” value was -18.1% (inactive).

As for `O=C1OC(c2ccccc2)(c2ccccc2)N2CCN(C(=O)NCc3ccc(F)cc3)CC12` (stereo not given), the Potency is 1.94 µM (active). On to `COc1cccc(C2c3c(ncn(-c4cccc(C)c4)c3=N)Oc3ccc4ccccc4c32)c1` (stereo not given), for which the Potency was 12.2 µM (active). Take `Cn1cc(P(=O)(c2ccccc2)c2ccccc2)c2ccccc21`: the “activity change, negative = inhibition” value is -17.1% (inactive).

Consider `Cc1nc2ccccn2c1P(=O)(c1ccccc1)c1ccccc1`, for which the “activity change, negative = inhibition” value was -20.8% (inactive). In the case of `COc1ccc(C2c3c(n(CCCc4ccccc4)cnc3=N)Oc3ccc4ccccc4c32)cc1OC` (stereo not given), the Potency was 24.4 µM (active). In the case of `Cc1c(P(=S)(c2ccccc2)c2ccccc2)c2ccccc2n1Cc1ccccc1`, the “activity change, negative = inhibition” value is -21.2% (inactive).

For the compound `Cc1c(P(=S)(c2ccccc2)c2ccccc2)c2ccccc2n1CCc1ccccc1`, the “activity change, negative = inhibition” value was -9.1% (inactive). The same measure, in the same setting: then `OC(c1ccccc1)(c1ccccc1)c1cnc2ccccn12`, with -18.7% (inactive). `COc1cccc(C2c3c(ncn(-c4ccc(Br)cc4)c3=N)Oc3ccc4ccccc4c32)c1` (stereo not given): the Potency is 15.4 µM (active).

Take `COc1cccc(C2c3c(ncn(-c4ccc(C#N)cc4)c3=N)Oc3ccc4ccccc4c32)c1` (stereo not given): the Potency is 15.4 µM (active). Take `COc1cccc(C2c3c(ncn(-c4cccc(OC)c4)c3=N)Oc3ccc4ccccc4c32)c1` (stereo not given): the Potency is 9.72 µM (active). With `Cc1c(P(=S)(c2ccccc2)c2ccccc2)c2ccccc2n1C(=O)Cc1ccccc1`, the “activity change, negative = inhibition” value is -16.5% (inactive). As to `CCOC(=O)c1ccc(-n2cnc3c(c2=N)C(c2cccc(OC)c2)c2c(ccc4ccccc24)O3)cc1` (stereo not given), the Potency was 15.4 µM (active).
